# From PubChem BioAssay (NCI)
# This is part of a sample that, as a whole, favours compounds with a hit. Of some 83,000 tested, about 20% had one in any assay.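 In brief: 96-well plates, 48 h treatment, single concentration, percent growth endpoint.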 Unmarked numbers belong to inactive results. Calls of active or inactive are those of the source. Rule for the calls: active = growth percent below 10; inactive = the rest.
# System: CAKI-1 renal
# Assay: NCI-60 one-dose screen, 48 h (100 = growth as untreated, 0 = no growth, -100 = all killed)
# Settings: 10 µM unless noted
row,SMILES,growth
1,CCCCCN1C=C/C(=C\C(=O)N(C)c2ccc(Oc3ccccc3)cc2)c2ccccc21,93.1%
2,O=C1Nc2cc(-c3ccc(NC(=O)C4CC4)cc3)ccc2/C1=C/c1ccc[nH]1,102%
3,COc1cc2nc(-c3ccc(Cl)cc3)cc(OCCCN3CCCC3)c2cc1OC,3.85% (active)
4,CCCOC(=O)N[C@H]1CCc2c(Cl)c(OC)c(OC)c(OC)c2-c2ccc(SC)c(=O)cc21,13.8%
5,CCCCCCOc1ccc(/C=N/Nc2cc(C)nc3ccc(Cl)cc23)cc1,3.33% (active)
6,Nc1c(C(=O)Nc2cccc3cnccc23)sc2nc3c(cc12)CN(Cc1ccccc1)CC3,90.1%
7,CCCCOc1ccc(/C(C)=N/Nc2cc(C)nc3ccc(Br)cc23)cc1,82.9%
8,Cc1cnc(C(=O)Nc2nc3ccc(S(=O)(=O)Nc4ccc(C(C)(C)C)cc4)cc3[nH]2)cn1,27.3%
9,CCN1CCN(CCNc2nccc(-c3c(-c4cccc(OC)c4)nc4occn34)n2)S1(=O)=O,78.1%
10,CCCCOc1ccc(/C=N/Nc2cc(C)nc3ccc(Br)cc23)cc1,71.3%
11,O=c1[nH]nc(-c2ccccc2)c2sc3ncc(-c4ccc(Br)cc4)n3c12,56.1%
12,O=C(Nc1ccc(NC(=O)c2cc(=O)[nH]c3ccccc23)cc1)Nc1cccc(Cl)c1,78.1%
13,N#Cc1cc(-c2nc3ccccc3s2)c(=O)n(NS(=O)(=O)c2ccccc2)c1N,81.8%
14,Oc1ccc(C(c2ccc(O)cc2)c2ccc(Br)cn2)cc1,79.5%
15,CCOC(=O)[C@@H]1CCCN(S(=O)(=O)c2ccc(S(=O)(=O)N(CC)CC)c(F)c2)C1,64.1%
16,N#Cc1cccc(-c2ccc3c(c2)NC(=O)/C3=C\c2ccc[nH]2)c1,51.8%
17,O=[N+]([O-])c1cc(Br)c2cccc3c2c1CC3,95.3%
18,NS(=O)(=O)c1ccc(Cn2c(SCC(=O)N/N=C/c3ccccc3O)nc3ccccc3c2=O)cc1,54.2%
19,CCNC(=O)Oc1ccc(/C(=C(\C)c2ccccc2)c2ccc(OCCN(CC)CC)cc2)cc1,59.3%

row,SMILES,growth
1,COc1ccc(C(=O)/C=C/c2cc3ccccc3n3nnnc23)cc1,88.8%
2,O=C(N/N=C/c1ccc(Oc2ccccc2)cc1)c1cnn2c1NC(c1ccccc1)C2 (stereo unspecified),33.6%
3,NC1=NN=C(N)C1=Cc1cc2ccccc2n2nnnc12,91.1%
4,CCSCC1CC(O)(c2ccccc2)CC(c2ccc(F)cc2)O1 (stereo unspecified),-25.2% (active)
5,Cc1cccc(NC(=O)Nc2ccc(-n3cnc4cc(-c5ccc(O)cc5)ccc43)cc2)c1,35%
6,COc1ccc(/C=C(\C#N)n2nc3cccc(F)c3n2)cc1,81.2%
7,Nc1n[nH]c2cccc(C#Cc3cccc(C(=O)Nc4cccc(C(F)(F)F)c4)c3)c12,68.4%
8,O=C(Nc1ccccc1C(=O)N/N=C(\c1ccccc1)c1ccccn1)c1ccc(F)cc1,5.29% (active)
9,C=C1C(=O)O[C@H]2[C@H]1CC/C(C(=O)NCCCCCNC(=O)/C1=C/CC[C@@]3(C)O[C@H]3[C@H]3OC(=O)C(=C)[C@@H]3CC1)=C\CC[C@@]1(C)O[C@@H]21,106%
10,N#Cc1c(NCc2ccccc2I)sc2c1CCCCC2,74.8%
11,C=C1C(=O)O[C@H]2[C@H]1CC/C(COC(=O)NCC(C)c1ccc(CC(C)C)cc1)=C\CC[C@@]1(C)O[C@@H]21 (stereo partly specified),-23.9% (active)
12,Cc1cc(C(=O)/C=C/c2ccc[nH]2)ccc1-n1ccc(C(F)(F)F)n1,83.8%
13,C=C1C(=O)O[C@H]2[C@H]1CC/C(CNC(=O)/C=C/c1cccc(OC)c1)=C\CC[C@@]1(C)O[C@@H]21,-71.9% (active)
14,COc1cc(/C=N/NC(=O)c2cnn3c2NC(c2ccccc2)C3)ccc1Oc1ccccc1 (stereo unspecified),26%
15,COc1cc(C2=C(c3cn(C)c4ccccc34)COC2=O)cc(OC)c1OC,7.16% (active)
16,COc1cc(/C=C\C(=O)O)ccc1OCc1ccccc1,99.4%
17,COc1cc2c(=O)n(CCN)c3c4cc5c(cc4ccc3c2cc1OC)OCO5,18.6%
18,CCCCCN1C=C/C(=C\C(=O)N(C)c2ccc(OC(F)(F)F)cc2)c2ccccc21,89.4%
19,CN(C)CC(O)c1ccc(/C=C/c2ccc(Cl)cc2)cc1 (stereo unspecified),-46.1% (active)

# System: CCRF-CEM leukemia
# Assay: as above
# Settings: 10 µM unless noted
row,SMILES,growth
1,CCCCCN1C=C/C(=C\C(=O)N(C)c2ccc(Oc3ccccc3)cc2)c2ccccc21,75.4%
2,O=C1Nc2cc(-c3ccc(NC(=O)C4CC4)cc3)ccc2/C1=C/c1ccc[nH]1,98.7%
3,COc1cc2nc(-c3ccc(Cl)cc3)cc(OCCCN3CCCC3)c2cc1OC,44.6%
4,CCCOC(=O)N[C@H]1CCc2c(Cl)c(OC)c(OC)c(OC)c2-c2ccc(SC)c(=O)cc21,7.4% (active)
5,CCCCCCOc1ccc(/C=N/Nc2cc(C)nc3ccc(Cl)cc23)cc1,-9.5% (active)
6,Nc1c(C(=O)Nc2cccc3cnccc23)sc2nc3c(cc12)CN(Cc1ccccc1)CC3,109%
7,CCCCOc1ccc(/C(C)=N/Nc2cc(C)nc3ccc(Br)cc23)cc1,64.6%
8,Cc1cnc(C(=O)Nc2nc3ccc(S(=O)(=O)Nc4ccc(C(C)(C)C)cc4)cc3[nH]2)cn1,10.8%
9,CCN1CCN(CCNc2nccc(-c3c(-c4cccc(OC)c4)nc4occn34)n2)S1(=O)=O,117%
10,CCCCOc1ccc(/C=N/Nc2cc(C)nc3ccc(Br)cc23)cc1,2.46% (active)
11,O=c1[nH]nc(-c2ccccc2)c2sc3ncc(-c4ccc(Br)cc4)n3c12,22.4%
12,O=C(Nc1ccc(NC(=O)c2cc(=O)[nH]c3ccccc23)cc1)Nc1cccc(Cl)c1,77.1%
13,N#Cc1cc(-c2nc3ccccc3s2)c(=O)n(NS(=O)(=O)c2ccccc2)c1N,105%
14,Oc1ccc(C(c2ccc(O)cc2)c2ccc(Br)cn2)cc1,111%
15,CCOC(=O)[C@@H]1CCCN(S(=O)(=O)c2ccc(S(=O)(=O)N(CC)CC)c(F)c2)C1,85.1%
16,N#Cc1cccc(-c2ccc3c(c2)NC(=O)/C3=C\c2ccc[nH]2)c1,69.7%
17,O=[N+]([O-])c1cc(Br)c2cccc3c2c1CC3,99.9%
18,NS(=O)(=O)c1ccc(Cn2c(SCC(=O)N/N=C/c3ccccc3O)nc3ccccc3c2=O)cc1,23.2%
19,CCNC(=O)Oc1ccc(/C(=C(\C)c2ccccc2)c2ccc(OCCN(CC)CC)cc2)cc1,84%

row,SMILES,growth
1,COc1ccc(C(=O)/C=C/c2cc3ccccc3n3nnnc23)cc1,101%
2,O=C(N/N=C/c1ccc(Oc2ccccc2)cc1)c1cnn2c1NC(c1ccccc1)C2 (stereo unspecified),67.5%
3,NC1=NN=C(N)C1=Cc1cc2ccccc2n2nnnc12,97.5%
4,CCSCC1CC(O)(c2ccccc2)CC(c2ccc(F)cc2)O1 (stereo unspecified),22.9%
5,Cc1cccc(NC(=O)Nc2ccc(-n3cnc4cc(-c5ccc(O)cc5)ccc43)cc2)c1,17.8%
6,COc1ccc(/C=C(\C#N)n2nc3cccc(F)c3n2)cc1,98%
7,Nc1n[nH]c2cccc(C#Cc3cccc(C(=O)Nc4cccc(C(F)(F)F)c4)c3)c12,32.1%
8,O=C(Nc1ccccc1C(=O)N/N=C(\c1ccccc1)c1ccccn1)c1ccc(F)cc1,4.15% (active)
9,C=C1C(=O)O[C@H]2[C@H]1CC/C(C(=O)NCCCCCNC(=O)/C1=C/CC[C@@]3(C)O[C@H]3[C@H]3OC(=O)C(=C)[C@@H]3CC1)=C\CC[C@@]1(C)O[C@@H]21,105%
10,N#Cc1c(NCc2ccccc2I)sc2c1CCCCC2,94.4%
11,C=C1C(=O)O[C@H]2[C@H]1CC/C(COC(=O)NCC(C)c1ccc(CC(C)C)cc1)=C\CC[C@@]1(C)O[C@@H]21 (stereo partly specified),-24.2% (active)
12,Cc1cc(C(=O)/C=C/c2ccc[nH]2)ccc1-n1ccc(C(F)(F)F)n1,13.1%
13,C=C1C(=O)O[C@H]2[C@H]1CC/C(CNC(=O)/C=C/c1cccc(OC)c1)=C\CC[C@@]1(C)O[C@@H]21,1.02% (active)
14,COc1cc(/C=N/NC(=O)c2cnn3c2NC(c2ccccc2)C3)ccc1Oc1ccccc1 (stereo unspecified),29.3%
15,COc1cc(C2=C(c3cn(C)c4ccccc34)COC2=O)cc(OC)c1OC,8.87% (active)
16,COc1cc(/C=C\C(=O)O)ccc1OCc1ccccc1,98.3%
17,COc1cc2c(=O)n(CCN)c3c4cc5c(cc4ccc3c2cc1OC)OCO5,-19% (active)
18,CCCCCN1C=C/C(=C\C(=O)N(C)c2ccc(OC(F)(F)F)cc2)c2ccccc21,104%
19,CN(C)CC(O)c1ccc(/C=C/c2ccc(Cl)cc2)cc1 (stereo unspecified),-43.8% (active)
